Reference: PubChem BioAssay (NCATS)
Values joined by “and” are separate entries in the source; they are usually repeats but may differ in a detail not shown here. Equal entries are not always repeated. Records with an inconclusive call do not appear. Where a call stands in place of a potency, no number is given. A structure can be active in one record and inactive in another. Active and inactive are the calls of the source. Calls follow the shape of the dose curve; as a rule, active = well fitted inhibition curve with a large enough effect; inconclusive = small, poorly fitted or top-dose-only effect; inactive = no such curve, though single readings can be large or run the other way.

test: Primary qHTS for inhibitors of nuclear receptor binding SET domain protein 2 (NSD2) in an RCH-ACV wild type WT cells (2C) (AID 1645877); conditions: RCH-ACV (leukaemia line) NSD2 WT (2C) viability, CellTiter-Glo, 72 h; series mostly up to 44.9 µM; also: nearly all actives have a fitted effect of over 70% in size
Source text: Assay Provider: Jonathan D. Licht, MD
University of Florida College of Medicine, Gainesville, FL
Mutations in epigenetic regulators are common in relapsed pediatric acute lymphoblastic leukemia (ALL). Here, we uncovered the mechanism underlying the relapse of ALL driven by an activating mutation of the NSD2 histone methyltransferase (p.E1099K). […] Correction of this mutation restored glucocorticoid sensitivity. The transcriptional response to glucocorticoids was blocked in NSD2 mutant cells due to depressed glucocorticoid receptor (GR) levels and the failure of glucocorticoids to autoactivate GR expression. […] Pre-treatment of NSD2 p.E1099K cell lines and PDX samples with PRC2 inhibitors reversed glucocorticoid resistance in vitro and in vivo.
High-throughput drug screening of isogenic RCH-ACV cell lines was performed at the National Center for Advancing Translational Science (NCATS), National Institutes of Health as previously described (1). Briefly, isogenic RCH-ACV NSD2 p.E1099K mutant (9B) and WT cells (2C) were plated at 500 cells/well in a 1536-well plate with a 72-hour incubation with compounds prior to addition of CellTiter-Glo to assess cell viability. NCATS libraries screened include: NPC, MIPE 5.0, Kinase and NPACT. To determine compound activity in the qHTS assay, the concentration-response data for each sample was plotted and modeled by a four-parameter logistic fit yielding IC50 and efficacy (maximal response) values. The area under the curve (AUC) of the dose-response curve ensures both efficacy (magnitude of cell killing) and potency (concentration that elicits cell killing) are accounted for in the analysis of activity.
1. Tobie D Lee, Olivia W Lee, Kyle R Brimacombe, Lu Chen, Rajarshi Guha, Sabrina Lusvarghi, Bethilehem G Tebase, Carleen Klumpp-Thomas, Robert W Robey, Suresh V Ambudkar, Min Shen, Michael M Gottesman, Matthew D Hall. A High-Throughput Screen of a Library of Therapeutics Identifies Cytotoxic Substrates of P-glycoprotein. Mol Pharmacol. 2019, Nov;96(5):629-640.
Potency is read from the fitted curve at half-maximal effect.

Row | SMILES | Potency
1 | c1ccc(CC2=NCCN2)cc1 | 5.31 µM (active)
2 | NS(=O)(=O)Cc1noc2ccccc12 | inactive
3 | NCCNC(=O)c1ccc(Cl)cn1 | inactive
4 | C#C[C@]1(O)CC[C@H]2[C@@H]3CCC4=CC(=O)CC[C@@H]4[C@H]3CC[C@@]21CC | inactive
5 | Oc1ccc(Cl)cc1Cc1cc(Cl)ccc1O | 18.8 µM (active)
6 | C[N+]12CCC(CC1)C(OC(=O)C(O)(c1ccccc1)c1ccccc1)C2 (stereo not given) | inactive
7 | CCN1CCN(C(=O)N[C@@H](C(=O)N[C@@H]2C(=O)N3C(C(=O)O)=C(CSc4nnnn4C)CS[C@H]23)c2ccc(O)cc2)C(=O)C1=O | inactive
8 | CCCCN1C[C@H](O)[C@@H](O)[C@H](O)[C@H]1CO | inactive
9 | C[N+]1(CC2COC(c3ccccc3)(C3CCCCC3)O2)CCCCC1 (stereo not given) | 21.1 µM (active)
10 | CC(C)CCCC(C)N (stereo not given) | inactive
11 | CC1CCc2c(N3CCC(O)CC3)c(F)cc3c(=O)c(C(=O)O)cn1c23 (stereo not given) | inactive
12 | COP(=O)(OC)OC(c1ccc(Cl)cc1)P(=O)(OC)OC (stereo not given) | inactive
13 | Nc1nc(N)c(-c2ccccc2)s1 | inactive
14 | CN1CCC[C@@H]1CCO[C@](C)(c1ccccc1)c1ccc(Cl)cc1 | 13.3 µM (active)
15 | Nc1nc(Cl)nc2c1ncn2[C@@H]1O[C@H](CO)[C@@H](O)[C@@H]1F | 8.4 nM (active) and 37.2 nM (active)
16 | O=[N+]([O-])c1cccc(S(=O)(=O)NCCNS(=O)(=O)c2cccc([N+](=O)[O-])c2)c1 | inactive
17 | O=c1[nH]c(=O)n([C@H]2C[C@H](O)[C@@H](CO)O2)cc1F | 8.4 nM (active) and 46.8 nM (active)
18 | CCCN(CCC)S(=O)(=O)c1ccc(C(=O)O)cc1 | inactive
19 | FC(F)(F)C(F)(F)C(F)(F)C(F)(F)C(F)(F)C(F)(F)C(F)(F)C(F)(F)Br | inactive
20 | CC(=O)OCC(=O)[C@H]1CC[C@H]2[C@@H]3CCC4=CC(=O)CC[C@]4(C)[C@H]3CC[C@]12C | inactive

Row | SMILES | Potency
21 | CCCCCCCCCCC[C@@H](C[C@@H]1OC(=O)[C@H]1CCCCCC)OC(=O)[C@H](CC(C)C)NC=O | inactive
22 | Nc1ccc(S(=O)(=O)NCc2ccccc2)cc1 | inactive
23 | COc1ccc(C(Cl)=C(c2ccc(OC)cc2)c2ccc(OC)cc2)cc1 | inactive
24 | C=C[C@H]1CN2CC[C@H]1C[C@@H]2[C@@H](O)c1ccnc2ccc(OC)cc12 | inactive
25 | CCCCCCCCCCCCOCCOCCOCCOCCOCCOCCOCCOCCOCCO | 11.9 µM (active)
26 | NS(=O)(=O)c1cc2c(cc1Cl)NC(CC1CCCC1)NS2(=O)=O (stereo not given) | inactive
27 | Cc1c(-c2ccccc2)oc2c(C(=O)OCCN3CCCCC3)cccc2c1=O | inactive
28 | CCNC(=O)/C=C/c1cccc(Br)c1 | inactive
29 | CC[C@]12CCCN3CCc4c(n(c5ccccc45)C(=O)C1)[C@@H]32 | 5.96 µM (active)
30 | COc1cc([C@H]2Oc3cc([C@H]4Oc5cc(O)cc(O)c5C(=O)[C@@H]4O)ccc3O[C@@H]2CO)ccc1O | inactive and 23.5 µM (active)
31 | CCCCCCCCCCCCCCCC(=O)O | inactive
32 | NC(=O)C1(N2CCCCC2)CCN(CCCC(=O)c2ccc(F)cc2)CC1 | inactive
33 | CCC(C(=O)OCCOCCN(CC)CC)c1ccccc1 (stereo not given) | inactive
34 | CC(=O)N[C@@H](CCC(=O)O)C(=O)O | inactive
35 | CCN(CC)CCNc1ccc(CO)c2sc3ccccc3c(=O)c12 | 1.33 µM (active)
36 | O=S(=O)(O)c1ccc(O)cc1 | inactive
37 | CCCCCCCCCCCCSCCOCCO | inactive
38 | CC(=O)NO | inactive
39 | Nc1nc(-c2ccccc2)c(Br)c(=O)[nH]1 | inactive
40 | CC(C)(C)NC[C@H](O)COc1cccc2c1CCCC2=O | inactive
